# Measurements published in ChEMBL document CHEMBL1157539, “Thousands of chemical starting points for antimalarial lead identification” (Nature, 2010).
# Experiments:
# Type in all cases: functional
# [1] = test system: Plasmodium falciparum; experiment: GSK_TCMDC: Inhibition of Plasmodium falciparum 3D7 in whole red blood cells, using parasite LDH activity as an index of growth. Test compounds present at 2uM
# [2] = test system: Plasmodium falciparum; experiment: GSK_TCMDC: Inhibition of Plasmodium falciparum Dd2 in whole red blood cells, using parasite LDH activity as an index of growth. Test compounds present at 2uM
# [3] = test system: HepG2; experiment: GSK_TCMDC: Percent inhibition of human HepG2 cell line. Test compounds present at 10uM.
SMILES,Inhibition [1] [%],Inhibition [2] [%],Inhibition [3] [%]
CN(CCC(CCN1CCC(c2c[nH]c3ccccc23)CC1)c1ccccc1)C(=O)Nc1ccc(Cl)c(Cl)c1 (stereo not given),91,21,50
O=C(Nc1ccc(OC2CCN(Cc3ccc(F)cc3)C2)c(Cl)c1)c1ccco1.O=C(O)C(F)(F)F (stereo not given),96,97,9
CCc1ccc(CNCC(CCNc2cc(=O)c3ccccc3[nH]2)NCc2cc(Br)cc(Br)c2)o1 (stereo not given),100,92,0
Cc1ccccc1C1CCN(C2CCC(NC(=O)c3cc4cc(C(C)C)ccc4[nH]3)CC2)CC1 (stereo not given),99,100,100
C[C@H](Nc1c(Nc2ccc3[nH]ccc3c2)c(=O)c1=O)C1CCCCC1,96,11,7
OCC1CCN(Cc2cccc(C#Cc3cc4ncnc(Nc5ccc(OCc6cccc(F)c6)c(Cl)c5)c4s3)n2)CC1,99,95,41
COC(=O)[C@@H](NC(=O)[C@H](CC(C)C)Nc1ccc(C#N)c2ccccc12)c1ccc(O)cc1.O=C(O)C(F)(F)F,98,87,4
Cc1ccc2c(Cl)c(C(=O)N3CCCc4ccccc43)sc2c1,99,15,4
CC(C)(C)OC(=O)Cn1cnc2cc(NC(=O)c3cc([N+](=O)[O-])cc([N+](=O)[O-])c3)ccc21,100,97,11
O=C(c1csc(-c2cccnc2)n1)N1CCc2cc3nccc(N4CCN5CCC[C@H]5C4)c3cc21,97,78,0
